Experimental data published in PubChem BioAssay (Tox21).
Results filed as inconclusive are left out. Entries that show only a call come without a potency. Activity calls are given as the source filed them. Unless noted, calls follow the shape of the full dose curve.

System: not listed separately
Assay: p53 small molecule agonists, cell-based qHTS assay (AID 1963582; active = well fitted activation curve with a large enough effect in the signal ratio in the repeat runs, not every such curve was filed as active; the % refers to the signal ratio)
Details: HCT-116 p53RE-bla reporter, beta-lactamase FRET ratio, 16 h; series mostly up to 66 µM
In short: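 Fluorescence intensity read-out of a beta-lactamase reporter under a p53 response element. Cells were exposed to DMSO-dissolved compounds for 16 h at 37 C, then developed with FRET substrate for 2 h at RT.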
For `CCOC=C(C(=O)OCC)C(=O)OCC`, the Potency was “inactive”.
For `CCC(=O)OCc1ccccc1`, the Potency was “inactive”.
With `O=C1CC[C@H](C(=O)N2CCCCC2)N1` the Potency was “inactive”.
With `C=C1CC/C=C(\C)CC[C@@H]2[C@@H]1CC2(C)C` the Potency was “inactive”.
For `COc1cc(S(N)(=O)=O)cc(C(=O)O)c1OC`, the Potency was “inactive”.
In the case of `C1COCCO1`, the Potency is reported as “inactive”.
For `CC/C=C/CCO`, the Potency was “inactive”.
For `CC(=O)N1CCN(c2ccc(O)cc2)CC1`, the Potency was “inactive”.
For `Cc1ncc(CO)c(CN)c1O`, the Potency was “inactive”.
For `CC(C)(C)c1ccc(CCC=O)cc1`, the Potency was “inactive”.
In the case of `CC1=C(O)C(=O)C(C)O1` (configuration not stated), the Potency is reported as “inactive”.
With `CCOC(=O)[C@H](CCc1ccccc1)N[C@@H](C)C(=O)N1C(=O)N(C)C[C@H]1C(=O)O` the Potency was “inactive”.
In the case of `CCCCCCCCCCCCCCCCCC(=O)OCC(CC)CCCC` (configuration not stated), the Potency is reported as “inactive”.
For `NC(=O)Cc1cccc2ccccc12`, the Potency was “inactive”.
With `Cc1cnccn1` the Potency was “inactive”.
In the case of `O=Cc1ccc(Cl)cc1`, the Potency is reported as “inactive”.
For `CCCCCCCCCCC`, the Potency was “inactive”.
In the case of `CCCCOC(=O)CCS`, the Potency is reported as “inactive”.
For `COc1cc(C(=S)N2CCOCC2)cc(OC)c1OC`, the Potency was “inactive”.
With `CCCC(=O)Nc1ccc(O)c(C(C)=O)c1` the Potency was “inactive”.
With `COc1cc2c(Nc3ccc(Br)cc3F)ncnc2cc1OCC1CCN(C)CC1` the Potency was “inactive”.
With `CC(=O)c1ccc2c(c1)CCCC2` the Potency was “inactive”.
In the case of `c1cnc2cc3c(cc2n1)C1CNCC3C1`, the Potency is reported as “inactive”.
For `O=Cc1ccc([N+](=O)[O-])cc1`, the Potency was “inactive”.
For `CCC(=O)O[C@@H]1C[C@H]2CC[C@]1(C)C2(C)C`, the Potency was “inactive”.
With `CCNc1nc(N)nc(Cl)n1` the Potency was “inactive”.
In the case of `CN(C)CCCNCCC#N`, the Potency is reported as “inactive”.
For `O=C1CCN(c2ccccc2)N1`, the Potency was “inactive”.
In the case of `O=C(O)c1ccc(OCCN2CCCCC2)cc1`, the Potency is reported as “inactive”.
With `C=CC(C)(O)CC/C=C(/C)CCC=C(C)C` (configuration not stated) the Potency was “inactive”.
In the case of `Cc1cc(CCC(=O)OCCOCCOCCOC(=O)CCc2cc(C)c(O)c(C(C)(C)C)c2)cc(C(C)(C)C)c1O`, the Potency is reported as “inactive”.
With `C1CCCC1` the Potency was “inactive”.
With `NS(=O)(=O)c1ccccc1OC(F)(F)F` the Potency was “inactive”.
With `Clc1ccc2c(c1)Nc1ccccc1S2` the Potency was “inactive”.
For `CC(C)(O)C(=O)c1ccc(OCCO)cc1`, the Potency was “inactive”.
In the case of `C[Si](C)(C)O[Si](C)(C)O[Si](C)(C)C`, the Potency is reported as “inactive”.
For `[Cl][Nd]([Cl])[Cl]`, the Potency was “inactive”.
For `O=C(Cn1ccnc1[N+](=O)[O-])NCc1ccccc1`, the Potency was “inactive”.
With `O=C(O)CC(=O)O` the Potency was “inactive”.

Target: 5-hydroxytryptamine receptor 2A (Homo sapiens) (UniProt P28223)
Sequence (P28223 whole entry, looked up): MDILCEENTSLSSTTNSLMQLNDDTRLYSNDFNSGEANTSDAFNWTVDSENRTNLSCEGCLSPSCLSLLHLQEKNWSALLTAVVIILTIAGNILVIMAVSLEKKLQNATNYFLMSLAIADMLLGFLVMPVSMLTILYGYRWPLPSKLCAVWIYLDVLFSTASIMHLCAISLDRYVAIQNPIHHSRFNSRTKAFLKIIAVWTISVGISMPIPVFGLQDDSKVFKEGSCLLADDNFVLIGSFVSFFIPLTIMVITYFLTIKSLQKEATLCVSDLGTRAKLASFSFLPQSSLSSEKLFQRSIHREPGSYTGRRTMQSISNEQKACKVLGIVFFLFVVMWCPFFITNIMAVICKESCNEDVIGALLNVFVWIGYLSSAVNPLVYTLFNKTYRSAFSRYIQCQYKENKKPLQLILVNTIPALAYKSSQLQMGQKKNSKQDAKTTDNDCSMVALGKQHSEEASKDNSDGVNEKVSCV
Assay: 5-hydroxytryptamine receptor 2A (HTR2A) small molecule antagonists, cell-based qHTS assay (AID 1963586); also: nearly all actives have a fitted effect of over 45% in size
Details: HTR2A-CHO cells, DOI-induced calcium flux, fluorescence; series mostly up to 61.5 µM
In short: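 CHO cells stably expressing human HTR2A were plated for 18 h at 37 C, then loaded with calcium dye for 1 h. Compounds were preincubated 5 min at room temperature before DOI (4 nM solution) was added. Kinetic fluorescence was read for 3 min.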
In the case of `CCOC=C(C(=O)OCC)C(=O)OCC`, the Potency is reported as “inactive”.
In the case of `CCC(=O)OCc1ccccc1`, the Potency is reported as “inactive”.
For `O=C1CC[C@H](C(=O)N2CCCCC2)N1`, the Potency was “inactive”.
With `C=C1CC/C=C(\C)CC[C@@H]2[C@@H]1CC2(C)C` the Potency was “inactive”.
In the case of `COc1cc(S(N)(=O)=O)cc(C(=O)O)c1OC`, the Potency is reported as “inactive”.
For `C1COCCO1`, the Potency was “inactive”.
For `CC/C=C/CCO`, the Potency was “inactive”.
For `CC(=O)N1CCN(c2ccc(O)cc2)CC1`, the Potency was “inactive”.
With `Cc1ncc(CO)c(CN)c1O` the Potency was “inactive”.
In the case of `CC(C)(C)c1ccc(CCC=O)cc1`, the Potency is reported as “inactive”.
For `CC1=C(O)C(=O)C(C)O1` (configuration not stated), the Potency was “inactive”.
In the case of `CCOC(=O)[C@H](CCc1ccccc1)N[C@@H](C)C(=O)N1C(=O)N(C)C[C@H]1C(=O)O`, the Potency is reported as “inactive”.
In the case of `CCCCCCCCCCCCCCCCCC(=O)OCC(CC)CCCC` (configuration not stated), the Potency is reported as “inactive”.
With `NC(=O)Cc1cccc2ccccc12` the Potency was “inactive”.
In the case of `Cc1cnccn1`, the Potency is reported as “inactive”.
For `O=Cc1ccc(Cl)cc1`, the Potency was “inactive”.
With `CCCCCCCCCCC` the Potency was “inactive”.
For `CCCCOC(=O)CCS`, the Potency was “inactive”.
In the case of `COc1cc(C(=S)N2CCOCC2)cc(OC)c1OC`, the Potency is reported as “inactive”.
In the case of `CCCC(=O)Nc1ccc(O)c(C(C)=O)c1`, the Potency is reported as “inactive”.
In the case of `COc1cc2c(Nc3ccc(Br)cc3F)ncnc2cc1OCC1CCN(C)CC1`, the Potency is reported as “inactive”.
In the case of `CC(=O)c1ccc2c(c1)CCCC2`, the Potency is reported as “inactive”.
In the case of `c1cnc2cc3c(cc2n1)C1CNCC3C1`, the Potency is reported as “inactive”.
With `O=Cc1ccc([N+](=O)[O-])cc1` the Potency was “inactive”.
For `CCC(=O)O[C@@H]1C[C@H]2CC[C@]1(C)C2(C)C`, the Potency was “inactive”.
For `CCNc1nc(N)nc(Cl)n1`, the Potency was “inactive”.
In the case of `CN(C)CCCNCCC#N`, the Potency is reported as “inactive”.
In the case of `O=C1CCN(c2ccccc2)N1`, the Potency is reported as “inactive”.
For `O=C(O)c1ccc(OCCN2CCCCC2)cc1`, the Potency was “inactive”.
In the case of `C=CC(C)(O)CC/C=C(/C)CCC=C(C)C` (configuration not stated), the Potency is reported as “inactive”.
With `Cc1cc(CCC(=O)OCCOCCOCCOC(=O)CCc2cc(C)c(O)c(C(C)(C)C)c2)cc(C(C)(C)C)c1O` the Potency was “inactive”.
For `C1CCCC1`, the Potency was “inactive”.
With `NS(=O)(=O)c1ccccc1OC(F)(F)F` the Potency was “inactive”.
For `Clc1ccc2c(c1)Nc1ccccc1S2`, the Potency was “inactive”.
In the case of `CC(C)(O)C(=O)c1ccc(OCCO)cc1`, the Potency is reported as “inactive”.
With `C[Si](C)(C)O[Si](C)(C)O[Si](C)(C)C` the Potency was “inactive”.
For `[Cl][Nd]([Cl])[Cl]`, the Potency was “inactive”.
In the case of `O=C(Cn1ccnc1[N+](=O)[O-])NCc1ccccc1`, the Potency is reported as “inactive”.
For `O=C(O)CC(=O)O`, the Potency was “inactive”.

Target: 5-hydroxytryptamine receptor 2A (Homo sapiens) (UniProt P28223)
Assay: 5-hydroxytryptamine receptor 2A (HTR2A) small molecule agonists, cell-based qHTS assay (AID 1963587); also: nearly all actives have a fitted effect of over 30% in size
Details: HTR2A-CHO cells, calcium flux fluorescence, agonist mode; series mostly up to 76.8 µM
In short: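 Kinetic calcium-flux fluorescence (2 min, 1 sec intervals) after compound addition in agonist mode. HTR2A-CHO cells were cultured 18 h, then dye-loaded 1 h at 37 C.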
In the case of `CCOC=C(C(=O)OCC)C(=O)OCC`, the Potency is reported as “inactive”.
With `CCC(=O)OCc1ccccc1` the Potency was “inactive”.
For `O=C1CC[C@H](C(=O)N2CCCCC2)N1`, the Potency was “inactive”.
For `C=C1CC/C=C(\C)CC[C@@H]2[C@@H]1CC2(C)C`, the Potency was “inactive”.
In the case of `COc1cc(S(N)(=O)=O)cc(C(=O)O)c1OC`, the Potency is reported as “inactive”.
In the case of `C1COCCO1`, the Potency is reported as “inactive”.
For `CC/C=C/CCO`, the Potency was “inactive”.
With `CC(=O)N1CCN(c2ccc(O)cc2)CC1` the Potency was “inactive”.
In the case of `Cc1ncc(CO)c(CN)c1O`, the Potency is reported as “inactive”.
In the case of `CC(C)(C)c1ccc(CCC=O)cc1`, the Potency is reported as “inactive”.
In the case of `CC1=C(O)C(=O)C(C)O1` (configuration not stated), the Potency is reported as “inactive”.
For `CCOC(=O)[C@H](CCc1ccccc1)N[C@@H](C)C(=O)N1C(=O)N(C)C[C@H]1C(=O)O`, the Potency was “inactive”.
With `CCCCCCCCCCCCCCCCCC(=O)OCC(CC)CCCC` (configuration not stated) the Potency was “inactive”.
With `NC(=O)Cc1cccc2ccccc12` the Potency was “inactive”.
In the case of `Cc1cnccn1`, the Potency is reported as “inactive”.
With `O=Cc1ccc(Cl)cc1` the Potency was “inactive”.
For `CCCCCCCCCCC`, the Potency was “inactive”.
With `CCCCOC(=O)CCS` the Potency was “inactive”.
For `COc1cc(C(=S)N2CCOCC2)cc(OC)c1OC`, the Potency was “inactive”.
In the case of `CCCC(=O)Nc1ccc(O)c(C(C)=O)c1`, the Potency is reported as “inactive”.
For `COc1cc2c(Nc3ccc(Br)cc3F)ncnc2cc1OCC1CCN(C)CC1`, the Potency was “inactive”.
With `CC(=O)c1ccc2c(c1)CCCC2` the Potency was “inactive”.
For `c1cnc2cc3c(cc2n1)C1CNCC3C1`, the Potency was “inactive”.
In the case of `O=Cc1ccc([N+](=O)[O-])cc1`, the Potency is reported as “inactive”.
In the case of `CCC(=O)O[C@@H]1C[C@H]2CC[C@]1(C)C2(C)C`, the Potency is reported as “inactive”.
In the case of `CCNc1nc(N)nc(Cl)n1`, the Potency is reported as “inactive”.
For `CN(C)CCCNCCC#N`, the Potency was “inactive”.
With `O=C1CCN(c2ccccc2)N1` the Potency was “inactive”.
For `O=C(O)c1ccc(OCCN2CCCCC2)cc1`, the Potency was “inactive”.
For `C=CC(C)(O)CC/C=C(/C)CCC=C(C)C` (configuration not stated), the Potency was “inactive”.
For `Cc1cc(CCC(=O)OCCOCCOCCOC(=O)CCc2cc(C)c(O)c(C(C)(C)C)c2)cc(C(C)(C)C)c1O`, the Potency was “inactive”.
With `C1CCCC1` the Potency was “inactive”.
In the case of `NS(=O)(=O)c1ccccc1OC(F)(F)F`, the Potency is reported as “inactive”.
For `Clc1ccc2c(c1)Nc1ccccc1S2`, the Potency was “inactive”.
With `CC(C)(O)C(=O)c1ccc(OCCO)cc1` the Potency was “inactive”.
For `C[Si](C)(C)O[Si](C)(C)O[Si](C)(C)C`, the Potency was “inactive”.
For `[Cl][Nd]([Cl])[Cl]`, the Potency was “inactive”.
With `O=C(Cn1ccnc1[N+](=O)[O-])NCc1ccccc1` the Potency was “inactive”.
In the case of `O=C(O)CC(=O)O`, the Potency is reported as “inactive”.
